The supplement of paper PMC10849652
Of roughly 8,800 targets only a part is listed; those with a hit were picked by preference. About 0.5% of all pairs of compound and target were hits. Values without a mark were called inactive.

Experiments:
Assay in all cases: log2 fold change, soluble protein after heating vs DMSO (PISA); higher = thermal stabilisation; K562 lysate, 10 uM; active = over 0.2 and 3.5 SD of the protein, either way, in both replicates (recomputed)
alvocidib = compound: CN1CC[C@H](c2c(O)cc(O)c3c(=O)cc(-c4ccccc4Cl)oc23)[C@H](O)C1 [alvocidib]
In short: (§1)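 Thermal stability, expressed as log-two fold change relative to solvent controls, is given from duplicates. Crude K562 extract in PBS pH 7.4 with 1 mM MgCl2, at 1 mg/mL protein, was treated with 10 μM compound for 30 min and heated in aliquots for 3 min across 48°C-58°C. After pooling, adjustment to 0.5% NP-40 at 4°C and centrifugation at 21,000xg for 90 min, supernatant protein was measured by TMTpro 16plex LC-MS/MS with channel sums equalised.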

Tubastatin A = compound: CN1CCc2c(c3ccccc3n2Cc2ccc(C(=O)NO)cc2)C1 [Tubastatin A]
In short: as §1

[1] = compound: CNC(=O)C1=CC=CC=C1NC2=NC(=NC=C2Cl)NC3=C(C=C(C=C3)N4CCOCC4)OC
In short: as §1

defactinib = compound: CNC(=O)c1ccc(Nc2ncc(C(F)(F)F)c(NCc3nccnc3N(C)S(C)(=O)=O)n2)cc1 [defactinib]
In short: as §1

[2] = compound: CNc1nc(-c2ccc3c(N)n[nH]c3c2)cc(N2C[C@@H](C(=O)NC3CCCCC3)CC[C@H]2C)n1
In short: as §1

encorafenib = compound: COC(=O)N[C@@H](C)CNc1nccc(-c2cn(C(C)C)nc2-c2cc(Cl)cc(NS(C)(=O)=O)c2F)n1 [encorafenib]
In short: as §1

[3] = compound: COC(=O)[C@H](CCSC)NC(=O)C1=C(C=C(C=C1)NC[C@H](CS)N)C2=CC=CC=C2
In short: as §1

alisertib = compound: COc1cc(Nc2ncc3c(n2)-c2ccc(Cl)cc2C(c2c(F)cccc2OC)=NC3)ccc1C(=O)O [alisertib]
In short: as §1

[4] = compound: COc1cc2nc(-c3cc(F)ccc3O)nc(N[C@@H]3CNC[C@H]3C(C)(C)O)c2cc1OC
In short: as §1

gefitinib = compound: COc1cc2ncnc(Nc3ccc(F)c(Cl)c3)c2cc1OCCCN1CCOCC1 [gefitinib]
In short: as §1

UniProt P52895, sequence (P52895 whole entry, looked up): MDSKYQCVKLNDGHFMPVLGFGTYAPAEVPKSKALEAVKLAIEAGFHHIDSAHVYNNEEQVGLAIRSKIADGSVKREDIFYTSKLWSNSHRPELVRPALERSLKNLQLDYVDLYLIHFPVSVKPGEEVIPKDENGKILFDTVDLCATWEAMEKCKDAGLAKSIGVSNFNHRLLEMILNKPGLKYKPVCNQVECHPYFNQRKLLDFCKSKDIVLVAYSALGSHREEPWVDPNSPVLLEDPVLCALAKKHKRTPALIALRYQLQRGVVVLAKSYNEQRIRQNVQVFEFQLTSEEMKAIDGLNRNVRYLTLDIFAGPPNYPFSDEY
UniProt P00519, sequence (P00519 whole entry, looked up): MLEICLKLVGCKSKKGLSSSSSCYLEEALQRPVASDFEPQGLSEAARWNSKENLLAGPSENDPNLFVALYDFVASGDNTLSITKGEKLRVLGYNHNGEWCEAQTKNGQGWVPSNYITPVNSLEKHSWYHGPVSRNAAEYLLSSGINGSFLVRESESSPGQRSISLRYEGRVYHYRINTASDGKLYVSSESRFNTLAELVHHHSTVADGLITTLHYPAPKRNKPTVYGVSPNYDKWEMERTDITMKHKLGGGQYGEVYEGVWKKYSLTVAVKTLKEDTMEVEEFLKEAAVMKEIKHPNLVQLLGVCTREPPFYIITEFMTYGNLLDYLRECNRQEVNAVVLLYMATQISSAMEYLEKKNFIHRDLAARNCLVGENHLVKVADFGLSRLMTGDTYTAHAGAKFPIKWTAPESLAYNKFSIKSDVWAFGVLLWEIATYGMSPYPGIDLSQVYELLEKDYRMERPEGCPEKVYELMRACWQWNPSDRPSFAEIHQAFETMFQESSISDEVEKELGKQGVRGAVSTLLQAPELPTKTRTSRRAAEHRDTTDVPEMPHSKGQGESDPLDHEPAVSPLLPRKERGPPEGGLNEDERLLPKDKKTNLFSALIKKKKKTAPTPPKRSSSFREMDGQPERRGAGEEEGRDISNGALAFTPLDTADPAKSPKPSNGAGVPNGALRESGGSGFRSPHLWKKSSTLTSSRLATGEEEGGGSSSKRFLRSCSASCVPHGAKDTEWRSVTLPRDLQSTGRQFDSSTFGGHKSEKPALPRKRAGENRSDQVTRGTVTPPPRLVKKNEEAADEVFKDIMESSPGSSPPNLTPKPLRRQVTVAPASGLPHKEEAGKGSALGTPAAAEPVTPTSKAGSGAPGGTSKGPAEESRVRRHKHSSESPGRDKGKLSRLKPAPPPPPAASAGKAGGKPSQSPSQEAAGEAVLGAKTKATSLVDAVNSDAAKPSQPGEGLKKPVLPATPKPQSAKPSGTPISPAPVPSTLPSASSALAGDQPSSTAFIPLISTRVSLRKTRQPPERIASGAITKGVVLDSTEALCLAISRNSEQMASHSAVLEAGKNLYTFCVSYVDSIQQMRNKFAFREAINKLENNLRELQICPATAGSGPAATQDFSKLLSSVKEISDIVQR
UniProt O43182, sequence (O43182 whole entry, looked up): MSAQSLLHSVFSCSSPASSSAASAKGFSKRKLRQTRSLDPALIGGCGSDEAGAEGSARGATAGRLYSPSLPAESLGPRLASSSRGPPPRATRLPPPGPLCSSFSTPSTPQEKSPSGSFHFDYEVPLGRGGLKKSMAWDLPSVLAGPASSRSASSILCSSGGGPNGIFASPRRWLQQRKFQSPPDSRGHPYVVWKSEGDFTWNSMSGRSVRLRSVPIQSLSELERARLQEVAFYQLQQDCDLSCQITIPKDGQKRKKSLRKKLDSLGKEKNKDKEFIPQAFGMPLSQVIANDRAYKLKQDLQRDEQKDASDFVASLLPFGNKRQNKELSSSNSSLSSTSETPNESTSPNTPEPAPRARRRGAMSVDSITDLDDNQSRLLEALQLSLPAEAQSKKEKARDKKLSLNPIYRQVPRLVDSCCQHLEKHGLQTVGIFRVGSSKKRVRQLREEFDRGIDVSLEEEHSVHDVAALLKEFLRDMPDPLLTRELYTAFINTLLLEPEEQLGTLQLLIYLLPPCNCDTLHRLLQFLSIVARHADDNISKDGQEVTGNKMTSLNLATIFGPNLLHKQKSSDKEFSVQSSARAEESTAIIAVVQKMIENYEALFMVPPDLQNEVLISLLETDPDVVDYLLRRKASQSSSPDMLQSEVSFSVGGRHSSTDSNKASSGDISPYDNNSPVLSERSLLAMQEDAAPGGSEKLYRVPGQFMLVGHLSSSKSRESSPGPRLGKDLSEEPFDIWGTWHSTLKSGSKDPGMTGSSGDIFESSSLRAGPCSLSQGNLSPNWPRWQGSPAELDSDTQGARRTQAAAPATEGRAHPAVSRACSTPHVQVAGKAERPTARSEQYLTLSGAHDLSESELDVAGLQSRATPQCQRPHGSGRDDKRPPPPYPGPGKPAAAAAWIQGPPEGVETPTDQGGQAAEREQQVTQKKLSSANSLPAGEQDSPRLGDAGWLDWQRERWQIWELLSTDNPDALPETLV
UniProt Q12797, sequence (Q12797 whole entry, looked up): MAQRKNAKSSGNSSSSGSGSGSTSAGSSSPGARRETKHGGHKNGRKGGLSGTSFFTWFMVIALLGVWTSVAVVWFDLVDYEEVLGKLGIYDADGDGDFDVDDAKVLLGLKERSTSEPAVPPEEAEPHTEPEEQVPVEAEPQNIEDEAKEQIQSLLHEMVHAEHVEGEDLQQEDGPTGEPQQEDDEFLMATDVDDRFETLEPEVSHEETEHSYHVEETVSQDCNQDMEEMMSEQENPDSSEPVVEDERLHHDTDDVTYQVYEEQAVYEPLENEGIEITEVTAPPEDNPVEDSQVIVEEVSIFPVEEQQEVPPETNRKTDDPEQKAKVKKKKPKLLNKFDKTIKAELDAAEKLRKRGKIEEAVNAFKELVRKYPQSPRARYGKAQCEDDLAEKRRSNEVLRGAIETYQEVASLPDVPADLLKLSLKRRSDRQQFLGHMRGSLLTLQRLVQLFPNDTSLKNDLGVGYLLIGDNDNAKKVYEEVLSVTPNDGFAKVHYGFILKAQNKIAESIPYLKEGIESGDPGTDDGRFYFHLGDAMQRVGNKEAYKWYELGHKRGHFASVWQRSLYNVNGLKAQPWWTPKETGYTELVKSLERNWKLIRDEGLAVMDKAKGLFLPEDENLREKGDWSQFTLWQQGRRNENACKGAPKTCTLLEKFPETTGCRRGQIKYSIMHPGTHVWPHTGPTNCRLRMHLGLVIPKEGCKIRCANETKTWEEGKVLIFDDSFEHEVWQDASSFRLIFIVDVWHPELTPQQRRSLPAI
UniProt Q8IZP0, sequence (Q8IZP0 whole entry, looked up): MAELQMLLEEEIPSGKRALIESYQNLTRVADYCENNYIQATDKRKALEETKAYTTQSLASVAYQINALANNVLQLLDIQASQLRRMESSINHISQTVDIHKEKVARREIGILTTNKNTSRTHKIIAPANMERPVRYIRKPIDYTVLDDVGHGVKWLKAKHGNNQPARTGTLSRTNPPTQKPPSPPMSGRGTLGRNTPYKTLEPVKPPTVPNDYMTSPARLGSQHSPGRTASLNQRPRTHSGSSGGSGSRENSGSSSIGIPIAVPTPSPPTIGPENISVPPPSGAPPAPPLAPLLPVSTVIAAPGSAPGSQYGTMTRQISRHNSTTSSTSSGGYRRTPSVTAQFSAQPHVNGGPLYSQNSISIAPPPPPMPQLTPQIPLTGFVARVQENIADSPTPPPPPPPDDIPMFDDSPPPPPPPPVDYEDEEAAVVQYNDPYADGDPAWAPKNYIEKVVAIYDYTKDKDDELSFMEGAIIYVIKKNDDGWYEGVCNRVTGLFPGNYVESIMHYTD
UniProt P00568, sequence (P00568 whole entry, looked up): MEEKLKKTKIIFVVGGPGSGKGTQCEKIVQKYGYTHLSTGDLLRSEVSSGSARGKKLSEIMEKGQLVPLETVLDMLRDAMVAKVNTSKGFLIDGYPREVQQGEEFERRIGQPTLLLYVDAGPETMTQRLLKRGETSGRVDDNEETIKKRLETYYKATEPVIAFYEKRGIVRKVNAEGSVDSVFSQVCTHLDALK
UniProt P54886, sequence (P54886 whole entry, looked up): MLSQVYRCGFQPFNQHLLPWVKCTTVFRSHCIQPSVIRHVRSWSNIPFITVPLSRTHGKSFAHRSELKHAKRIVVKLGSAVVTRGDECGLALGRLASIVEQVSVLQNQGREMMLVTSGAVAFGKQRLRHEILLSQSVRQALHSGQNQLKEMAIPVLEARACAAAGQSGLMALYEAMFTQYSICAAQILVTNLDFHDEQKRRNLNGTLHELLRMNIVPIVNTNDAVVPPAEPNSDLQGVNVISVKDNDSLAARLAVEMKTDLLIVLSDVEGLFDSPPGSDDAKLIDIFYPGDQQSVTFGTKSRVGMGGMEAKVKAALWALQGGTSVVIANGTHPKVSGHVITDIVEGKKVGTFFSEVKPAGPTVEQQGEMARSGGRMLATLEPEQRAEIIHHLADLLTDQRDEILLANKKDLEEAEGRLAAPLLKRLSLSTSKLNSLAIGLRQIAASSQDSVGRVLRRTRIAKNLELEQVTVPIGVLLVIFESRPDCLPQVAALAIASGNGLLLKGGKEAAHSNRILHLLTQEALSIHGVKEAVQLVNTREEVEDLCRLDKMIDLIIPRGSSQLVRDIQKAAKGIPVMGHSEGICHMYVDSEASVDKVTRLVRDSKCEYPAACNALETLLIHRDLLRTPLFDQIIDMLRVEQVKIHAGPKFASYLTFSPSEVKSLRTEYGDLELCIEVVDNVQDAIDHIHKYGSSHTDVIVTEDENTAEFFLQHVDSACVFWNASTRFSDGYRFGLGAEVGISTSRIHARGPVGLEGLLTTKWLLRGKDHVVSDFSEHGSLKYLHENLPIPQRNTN
UniProt P07311, sequence (P07311 whole entry, looked up): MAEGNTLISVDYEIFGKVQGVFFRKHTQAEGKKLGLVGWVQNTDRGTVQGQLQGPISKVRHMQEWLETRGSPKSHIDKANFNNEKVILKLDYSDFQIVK
UniProt P40616, sequence (P40616 whole entry, looked up): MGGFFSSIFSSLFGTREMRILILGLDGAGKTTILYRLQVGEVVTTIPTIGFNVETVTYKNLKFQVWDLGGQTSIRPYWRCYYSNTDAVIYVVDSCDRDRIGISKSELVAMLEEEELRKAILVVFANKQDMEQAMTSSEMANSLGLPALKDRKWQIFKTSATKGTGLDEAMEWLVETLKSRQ

Target | log2 fold change (alvocidib) | log2 fold change (Tubastatin A) | log2 fold change [1] | log2 fold change (defactinib) | log2 fold change [2] | log2 fold change (encorafenib) | log2 fold change [3] | log2 fold change (alisertib) | log2 fold change [4] | log2 fold change (gefitinib)
ARMCX5 (UniProt Q6P1M9) | 0.029 | -0.105 | 0.067 | 0.014 | -0.012 | 0.045 | 0.023 | -0.003 | 0.035 | 0.035
ALDH6A1 (UniProt Q02252) | -0.044 | 0.43 (active) | 0.106 | 0.018 | 0.091 | -0.015 | 0.103 | 0.086 | 0.061 | 0.098
ARAP1 (UniProt Q96P48) | -0.027 | -0.135 | 0.033 | 0.075 | 0.017 | 0.06 | 0.078 | 0.015 | 0.003 | 0.041
ASPH (UniProt Q12797) | -0.012 | 0.018 | -0.01 | 0.023 | -0.006 | 0.018 | -0.047 | 0.042 | -0.025 | -0.041
ALG8 (UniProt Q9BVK2) | 0.004 | -0.118 | -0.007 | 0.001 | -0.012 | 0.04 | -0.09 | 0.076 | -0.019 | 0.103
ACADM isoform 2 (UniProt P11310) | -0.022 | -0.012 | 0.046 | -0.01 | 0.386 (active) | -0.032 | 0.13 | 0.062 | 0.09 | -0.024
ACYP1 (UniProt P07311) | 0.084 | 0.008 | -0.002 | 0.014 | -0.018 | -0.018 | -0.016 | 0.012 | -0.008 | 0.026
AGPS (UniProt O00116) | -0.011 | 0.039 | -0.046 | -0.003 | 0.011 | -0.005 | -0.125 | 0.035 | -0.03 | -0.002
AK1 (UniProt P00568) | 0.154 | 0.009 | -0.034 | -0.035 | -0.007 | -0.036 | -0.07 | 0 | 0.013 | -0.019
ALDH1L2 (UniProt Q3SY69) | -0.04 | -0.03 | -0.028 | -0.04 | -0.021 | -0.002 | 0.288 (active) | -0.039 | 0.039 | 0.017
ARL1 (UniProt P40616) | -0.017 | -0.025 | 0.079 | 0.001 | 0.088 | 0.111 | -0.293 (active) | 0.081 | 0.053 | 0.057
ACBD6 (UniProt Q9BR61) | -0.009 | -0.15 | 0.056 | -0.005 | 0.016 | -0.003 | 0.051 | -0.006 | 0.016 | -0.022
AARS2 (UniProt Q5JTZ9) | 0.064 | -0.093 | -0.011 | -0.05 | -0.017 | 0.006 | 0.106 | 0.02 | -0.119 | -0.02
AKR1C2 (UniProt P52895) | -0.06 | 0.061 | -0.021 | -0.05 | -0.151 | -0.012 | 0.018 | 0.002 | 0.004 | -0.082
ACIN1 isoform 5 (UniProt Q9UKV3) | -0.038 | 0.039 | -0.034 | -0.009 | 0.053 | -0.004 | -0.01 | 0.032 | -0.003 | 0.001
ABI1 isoform 9 (UniProt Q8IZP0) | -0.096 | 0.053 | 0.005 | -0.038 | 0.025 | 0.003 | -0.057 | -0.02 | 0.018 | -0.015
AGTPBP1 (UniProt Q9UPW5) | 0.034 | 0.046 | 0.024 | -0.058 | -0.001 | -0.014 | -0.031 | 0.097 | -0.039 | -0.004

Target | log2 fold change (alvocidib) | log2 fold change (Tubastatin A) | log2 fold change [1] | log2 fold change (defactinib) | log2 fold change [2] | log2 fold change (encorafenib) | log2 fold change [3] | log2 fold change (alisertib) | log2 fold change [4] | log2 fold change (gefitinib)
ACACB (UniProt O00763) | -0.04 | -0.153 | 0.007 | 0.019 | -0.043 | 0.127 | -0.156 | 0.016 | 0.006 | 0.006
ARHGAP6 (UniProt O43182) | 0.003 | -0.201 | 0.129 | 0.012 | -0.017 | 0.06 | 0.063 | 0.017 | -0.012 | -0.069
ANP32E (UniProt Q9BTT0) | 0 | 0.079 | -0.007 | -0.018 | 0.056 | -0.037 | -0.008 | -0.019 | 0.007 | -0.061
AFF1 isoform 2 (UniProt P51825) | -0.157 | 0.052 | 0.076 | 0.083 | 0.004 | -0.001 | -0.033 | -0.043 | 0.157 | -0.323
ACLY isoform 2 (UniProt P53396) | -0.147 | 0.017 |  | 0.007 |  | 0.072 | 0.009 | -0.089 | 0.071 | -0.407
ARHGEF2 (UniProt V9GYF0) |  | -0.07 |  | -0.211 | 0.082 | -0.035 | 0.014 | -0.083 | 0.112 | 0.229
ALG13 isoform 2 (UniProt Q9NP73) | 0.003 |  |  |  |  |  |  | -0.281 |  | -0.095
ANKRD44 isoform 2 (UniProt Q8N8A2) | -0.688 |  | 0.075 | -0.129 |  | -0.048 | 0.103 | 0.2 | 0.119 | 0.169
AGGF1 (UniProt Q8N302) | -0.114 | -0.058 | 0.023 | -0.365 (active) |  | 0.126 | 0.008 | -0.015 | 0.145 | -0.008
ANXA2 (UniProt H0YL33) | 0.315 | 0.109 | -0.177 |  | 0.222 |  |  | 0.001 | 0.005 | 0.097
ADK, A0A5F9ZH76 |  |  |  |  |  |  |  | 0.008 | -0.063 | 0.072
ABCA3 (UniProt Q99758) | 0.109 | 0.188 | -0.017 | -0.037 | 0.317 | -0.12 | 0.025 |  | -0.09 | 
AIMP2 isoform 2 (UniProt Q13155) |  | -0.038 |  |  |  |  |  |  | 0.115 | 
ALKBH1 (UniProt Q13686) | 0.003 | -0.018 | -0.113 | -0.008 | 0.027 | -0.016 | 0.073 | -0.044 |  | -0.07
ACVR1 (UniProt Q04771) | 0.086 |  |  |  | -0.056 |  |  | 0.069 |  | 0.158
ABL1 isoform 2 (UniProt P00519) |  | -0.091 | 0.044 | -0.023 | -0.011 | 0.039 | 0.071 | 0.019 | -0.011 | 
ALDH18A1 isoform 2 (UniProt P54886) |  | -0.06 |  | 0.016 | -0.139 |  |  |  |  | 
